# Assay results taken from the supplement of paper PMC6555819.
# Legend:
# Assay in all cases: PBM binding z-score (relative to random genomic background probes); higher = stronger binding; sequences stand for … in GC…GCGATTGACAGCGTAGAATGAAGG
# [1] = system: FXR:RXRa (NR concentration 270 nM, RXRa partner concentration 90 nM)
# How it was run: (§1)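 For binding z-scores, the reference was random background probes on custom Agilent 4×180K protein-binding microarrays. These arrays were incubated 1 h with ligand-free nuclear receptor dimers in PBS pH 7.4, 2% milk, 0.02% Triton X-100, 1 mM DTT, 0.2 mg/mL BSA and 0.4 mg/ml salmon testes DNA. Fluorescence was scanned after antibody detection of each partner (one per run) and regression-normalized.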
# [2] = system: LXRa:RXRa (NR concentration 270 nM, RXRa partner concentration 90 nM)
# How it was run: as §1
# [3] = system: LXRa homodimer (NR concentration 270 nM)
# How it was run: as §1
# [4] = system: LXRb:RXRa (NR concentration 270 nM, RXRa partner concentration 90 nM)
# How it was run: as §1
# [5] = system: LXRb homodimer (NR concentration 270 nM)
# How it was run: as §1
# [6] = system: PPARa:RXRa (NR concentration 270 nM, RXRa partner concentration 90 nM)
# How it was run: as §1
# [7] = system: PPARg:RXRa (NR concentration 180 nM, RXRa partner concentration 90 nM)
# How it was run: as §1
# [8] = system: PPARg:RXRa 270nM:90nM, anti-RXR (NR concentration 270 nM, RXRa partner concentration 90 nM)
# How it was run: as §1
# [9] = system: PPARg:RXRa 30nM:10nM, anti-RXR (NR concentration 30 nM, RXRa partner concentration 10 nM)
# How it was run: as §1
# [10] = system: PPARg:RXRa 90nM:30nM, anti-RXR (NR concentration 90 nM, RXRa partner concentration 30 nM)
# How it was run: as §1
Sequence,PBM binding z-score [1],PBM binding z-score [2],PBM binding z-score [3],PBM binding z-score [4],PBM binding z-score [5],PBM binding z-score [6],PBM binding z-score [7],PBM binding z-score [8],PBM binding z-score [9],PBM binding z-score [10]
TAGCCTAGGTCAGATCGGGCCTGTATACGCTATA,1.56,0.715,-0.411,0.501,-0.0997,1.49,0.482,0.395,-0.139,0.162
AGAATGAGGTTATTAACATCAGGGAATTGCGGTC,1.93,1.61,0.0364,1.24,0.0777,2.63,1.32,1.34,0.42,0.938
ATCTCTAGGTAACCAAGTTCAGTGCATGCCGAAC,0.755,1.14,0.876,0.833,0.777,1.38,0.901,0.936,0.401,0.474
CGTCCAAGGCCAGCAGGTCAGTGAAAGCGACGTG,0.378,0.0811,-0.472,-0.00321,-1.05,0.83,-0.215,-0.182,-0.911,-0.203
AGTCAAAGTTCAGGACGAGGTAACGTGAAGCACG,4.49,3.69,1,1.68,-0.0491,3.33,4.84,4.84,2.04,4.12
TCTAGTTGGTCACGGAGGTCACACTCGACGGGTA,3,3.28,2.58,3.06,0.84,3.75,2.84,3.93,3.54,3.5
GCTAGCAGTCCATTTGGGTCACTCAATGACGGGC,0.123,-0.125,-0.706,-0.0386,-0.905,0.937,0.41,0.105,-0.37,-0.0818
TCTATTAGTTGAAGGGCTACCGACGAGTCCGTTT,0.932,0.924,0.312,0.431,0.511,0.594,-0.151,2.01,3.62,2.96
AATACAGGGTCATCGTAGCCCAGAGTACGCACAG,6.98,5.87,2.36,4.47,1,5.89,6.62,6.26,3.25,4.75
CCGTACGGGTCACTCCAGGTTATAGCATCGGAGT,5.48,7.91,1.62,5.38,-0.751,4.45,2.97,3.49,1.05,1.9
CGTACAAGGTCAATGCTAGGTCAGTGAAAGCATT,7.34,6,2.7,4.55,1.54,5.5,5.12,5.6,2.08,4.22
ACTATTAGTTGAGACGACGGCAACCGATAGGTTG,-0.095,-0.329,-0.396,-0.449,0.14,-0.603,0.568,-0.326,-0.098,-0.21
CCAGATAGGTGAAAGGTAACTCAGTCTGGTACGC,0.688,0.694,0.0245,1.14,-0.143,4.2,7.95,7.54,7.57,7.93
CGAACTAGGTCATCCAGGACTGTGAATACATTGA,4.52,2.4,0.426,2.06,0.107,4.84,7.64,6.38,4.23,5.82
ACTAGCAGGCCGAGTTTGGGTCACTCAAACAAAG,-0.115,-0.146,-0.389,0.653,-0.928,1.21,-0.2,-0.103,-0.644,-0.461
ACTATTAGTTGAGGCGAGGGCAACCGATAGGTTG,0.489,0.289,0.0582,0.0711,0.108,0.378,0.389,0.0046,0.138,-0.0218
TCGAGTAGTTTAGGGGCATTCAGAATGGCGTCGA,-0.0607,0.048,-0.581,0.829,-0.452,0.549,-0.393,0.237,0.631,0.559
GCTTGTAGATCAAGGTTAAGAAAGACTAAGCTAA,0.0354,0.884,-0.55,0.55,-0.627,1.56,1.01,2.05,0.29,1.56
CCGACTGGTGCAAGGTTACCATAACGCACAGCCA,-0.035,0.459,-0.262,0.654,-1.22,0.831,0.89,0.462,-0.236,0.039
